Reference: PubChem BioAssay

Test: S. cerevisiae RM11-1a growth modifiers, primary screen, strain RM11-1a, OD600, basal, 24 h (AID 1177);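 further: cultures grown under basal conditions with no added stressor; test concentration not given here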
Details: OD600, 24 h, higher = more signal, called active from +8 up or from −8 down

z-score, inactive:
COCCOC(=O)N1C(=O)[C@@]2(c3cc(C#Cc4ccc(OC)cc4)ccc31)[C@H](c1ccc(OCCO)cc1)N1[C@H](c3ccccc3)[C@H](c3ccccc3)OC(=O)[C@H]1[C@@H]2C(=O)NC[C@H](O)c1ccccc1 3.81, CC1CC/C=C\[C@H]2OC34C=CCN(Cc5ccccc5)C(=O)[C@H]3N(CCCCCCO)C(=O)[C@@H]4C2C(=O)O1 (stereo partly specified) -0.38, [N-]=[N+]=Nc1ccccc1[C@@H]1OC(c2ccc(OCCCO)cc2)=N[C@]1(CCS(=O)(=O)c1ccccc1)C(=O)NCC(O)CO (stereo partly specified) 0.777, COC(=O)[C@@]1(Cc2ccccc2)[C@H]2c3cc(C(=O)N(C)C)n(CCSC(=N)N)c3C[C@H]2CN1C(=O)c1ccccc1 0.0986, CC(C)[Si](C#CCCc1ccccc1)(O[C@H](c1ccccc1)c1cn(Cc2ccccc2)nn1)C(C)C 0.129, O=C(NCc1ccc(F)cc1)[C@H]1C[C@H]2C(=O)N3CCC[C@H]3C(=O)N2[C@H]1c1ccc(O)cc1 -0.795, COC(=O)[C@]1(Cc2ccccc2)N=C(c2ccc(OCCCO)cc2)O[C@@H]1c1ccccc1CN=[N+]=[N-] 2.72, CC(C)C[C@@H]1NC(=O)[C@@H]2C[C@H](C(=O)NCCCCCCNC(=O)CS)[C@H](c3cccc(OCCO)c3)N2C1=O 1.11, O=C1O[C@@H](c2ccccc2)[C@@H](c2ccccc2)N2[C@@H](c3ccc(OCCO)cc3)[C@]3(C(=O)Nc4ccc(C#CCCO)cc43)[C@@H](C(=O)O)[C@H]12 0.575, CCCC[C@H]1C[C@@H]1[C@@H]1N(C(C)=O)[C@H](c2cccc(OC)c2)CC12CC2 0.52, C=C(COC)/C(=C/C[C@@H](OC(C)=O)c1ccccc1OCCO)c1cnc2ccccc2c1 0.315, CN(C)CCCNC(=O)[C@@]1(C)c2ccccc2C(=O)N(Cc2ccc(OC(F)(F)F)cc2)[C@H]1c1ccc(CO)cc1 -0.164, C=CC[C@]1(C(=O)NCC(O)CO)COC(c2ccc(OCCCO)cc2)=N1 (stereo partly specified) 1.33, C=CCC(OC(C)=O)[C@@H]1[C@@H](N(Cc2cccc3ccccc23)C(=O)c2ccc(-c3ccccc3)cc2)c2cc(OCCCO)ccc2N1C(=O)Cc1ccc2ccccc2c1 (stereo partly specified) -0.368, CCCCCC1=C2CNC(CC(C)C)(C(=O)OC)C=C2C(C)C1=O (stereo unspecified) 0.915, CN1C(=O)[C@@H]2[C@@H](CC(COc3ccccc3)=C3[C@@H](CCc4ccccc4)OB(O)C[C@@H]32)C1=O -0.0646, COC(=O)[C@@]1(Cc2ccc(OC)cc2)[C@H]2c3cc(C(=O)N4CCCC4)n(Cc4ccc(C(F)(F)F)nc4)c3C[C@H]2CN1C(=O)c1ccccc1 -0.809, C=CCC(OC(C)=O)[C@@H]1[C@@H](N(Cc2cc3ccccc3o2)C(=O)Cc2ccc(OC)cc2)c2cc(OCCCO)ccc2N1C(=O)c1ccc2ccccc2n1 (stereo partly specified) -0.266, [N-]=[N+]=Nc1ccccc1[C@@H]1OC(c2ccc(OCCCO)cc2)=N[C@]1(Cc1ccccc1)C(=O)NCCN1CCOCC1 -0.158, COc1ccc(C(=O)Nc2cccc(CN3C(=O)[C@]4(O[C@H](CC(=O)N5Cc6ccccc6C[C@H]5CO)[C@@H]([Si](C)(C)c5ccc(OC)cc5)[C@@H]4C)c4ccccc43)c2)cc1 2.82, C=CCN1C(=O)[C@@]2(O[C@@H](CCn3cc([C@H](O)c4ccccc4)nn3)[C@H]([Si](C)(C)c3ccc(OC)cc3)[C@H]2C)c2cc(N3C(=O)c4cccc5cccc3c45)ccc21 1.72, CC(C)(C)N1CC=CC23O[C@@H]4/C=C\CCCOC(=O)C4[C@H]2C(=O)N(CCCCCO)[C@@H]3C1=O (stereo partly specified) -0.746, CN(C)CCCC[C@@H]1NC(=O)[C@@H]2C[C@H](C(=O)NCCCCCCNC(=O)CS)[C@H](c3ccc(O)cc3)N2C1=O -0.264, CC1CC/C=C\[C@H]2OC34C=CCN(CCN5CCOCC5)C(=O)[C@H]3N(CCCO)C(=O)[C@@H]4C2C(=O)O1 (stereo partly specified) 0.296, COc1ccccc1CN1C(=O)c2ccccc2[C@](Cc2ccccc2I)(C(=O)NCC(C)C)[C@@H]1c1ccc(CO)cc1 -0.337, COCC(=C=CC[C@H](O)c1ccccc1OCCO)C[C@H](O)COCc1ccccc1 -0.482, O=C(NC1CC1)[C@@H]1c2ccccc2C(=O)N(Cc2ccc(OC(F)(F)F)cc2)[C@H]1c1ccc(CO)cc1 -0.544, O=C1C2C=CC(C(O)c3c(F)cccc3Cl)N(Nc3ccc([N+](=O)[O-])cc3)C2C(=O)N1c1ccccc1 (stereo unspecified) 0.378, C[C@@H]1NC(=O)C([C@@H](C)OCc2ccccc2)NC(=O)[C@@]23C(=O)N[C@@H](Cc4ccccc4)C2[C@H](C)[C@@]2(C)O[C@H]2C3/C=C/C/C=C\CNC1=O (stereo partly specified) 0.533, CC1CC/C=C\[C@H]2OC34C=CCN(c5ccc(Cl)cc5)C(=O)[C@H]3N(CCCCCCO)C(=O)[C@]4(C)C2C(=O)O1 (stereo partly specified) 0.268, CC1=C([C@H](O)CCc2ccccc2)[C@H](CO)n2c(=O)n(-c3ccccc3)c(=O)n2C1 -1.97, CCOC(=O)C[C@H]1[C@H](OC(=O)Cc2ccc3c(c2)OCO3)[C@@H](NC(=O)Cc2ccc(OC)cc2)c2cc(OCCCO)ccc2N1C(=O)Cc1ccc(OC)cc1 -1.62, COc1ccc(C(O)C2C=CC3C(=O)NC(=O)C3N2Nc2ccc(Cl)cc2Cl)c2ccccc12 (stereo unspecified) 0.361, C=C1C(=O)C=C2CN(C(=O)c3ccccc3)[C@@](Cc3ccc(OC)cc3)(C(=O)OC)[C@@H]12 0.468, COC(=O)[C@@]1(Cc2ccccc2)[C@H]2c3cc(C(=O)N(C)C)n(Cc4ccc(S(C)(=O)=O)cc4)c3C[C@H]2CN1C(=O)c1ccccc1 0.879, CCCNC(=O)[C@@]1(c2ccc([N+](=O)[O-])cc2)CC(=O)N(C(C)C)[C@@H]1c1ccc(CO)cc1 -0.355
